Where “and” joins values, the source holds several entries; their conditions need not be identical. Equal values may be shown once. Inconclusive results are not listed. A call without a number means that no potency is given here. Some compounds were tested as several samples or in several runs, with calls that do not always agree. Calls of active or inactive are those of the source. Calls follow the shape of the dose curve; as a rule, active = well fitted activation curve with a large enough effect in the repeat runs; inconclusive = weak or mixed curves; inactive = no such curve, though single readings can be large or run the other way.
Target: Nuclear receptor subfamily 1 group I member 2 (Homo sapiens) (UniProt O75469)
Assay: Human pregnane X receptor (PXR) small molecule agonists, qHTS assay (AID 1346982); also: nearly all actives have a fitted effect of over 35% in size
Conditions: PXR-Luc HepG2, CYP3A4 luciferase reporter, 24 h; series mostly up to 92.4 µM; activation: at the top concentration
Description: National Center for Advancing Translational Sciences [NCATS]
NIH Chemical Genomics Center [NCGC]
U.S. Environmental Protection Agency [EPA]
National Institutes of Environmental Health Sciences [NIEHS]
National Toxicology Program [NTP]
The human pregnane X receptor (hPXR) regulates the expression of several drug metabolizing enzymes and induction of these proteins is a major mechanism for developing drug resistance in cancer. One such key enzyme catalyzing the drug metabolism is cytochrome P450 3A4 (CYP3A4). Changes in CYP3A4 expression affect drug metabolism, thereby reducing the therapeutic efficacy and altering toxicological response to a drug and which finally causes adverse drug interaction. To screen Tox21 libraries for compounds that activate hPXR-mediated CYP3A4 gene expression, PXR-Luc HepG2 cells were used.
PXR-Luc HepG2 cells were dispensed at 2,000 per well in 5uL of assay medium containing 5% charcoal-stripped FBS into white solid bottom 1536-well plates (Corning Life Sciences, Corning, NY) using a Multidrop Combi (Thermo Scientific, Waltham, MA) dispenser. The assay plates were incubated at 37 C and 5% CO2 for 5hr, and then 23nL of compounds dissolved in DMSO and positive control were transferred using a Pintool station (Wako, San Diego, CA). The assay plates were incubated at 37C and 5% CO2 for 24hr. For luciferase read, 4uL of ONE-Glo reagent (Promega Corporation, Madison, WI) was added to each well of the assay plates using Flying Reagent Dispenser (FRD, Aurora Discovery, San Diego, CA) and incubated the assay plates at room temperature for 30min. The luminescence signal was quantified using a ViewLux plate reader (Perkin Elmer, Shelton, CT).
Potency is read from the fitted curve at half-maximal effect.

Chain of Nuclear receptor subfamily 1 group I member 2 (Homo sapiens) (O75469 whole entry, looked up): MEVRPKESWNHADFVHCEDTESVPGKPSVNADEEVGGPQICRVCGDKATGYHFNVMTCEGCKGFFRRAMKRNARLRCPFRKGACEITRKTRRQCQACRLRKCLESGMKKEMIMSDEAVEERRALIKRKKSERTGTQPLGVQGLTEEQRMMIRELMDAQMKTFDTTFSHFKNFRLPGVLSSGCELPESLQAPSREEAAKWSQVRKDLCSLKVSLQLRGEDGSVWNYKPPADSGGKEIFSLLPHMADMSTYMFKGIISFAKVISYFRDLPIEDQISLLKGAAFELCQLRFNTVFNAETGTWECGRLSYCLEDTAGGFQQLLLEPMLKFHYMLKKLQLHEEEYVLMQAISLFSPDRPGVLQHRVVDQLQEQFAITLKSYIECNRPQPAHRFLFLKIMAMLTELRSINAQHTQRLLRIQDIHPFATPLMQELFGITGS

Question: Which Potency does the source give for `CCOP(=S)(OCC)SCCSCC` here?
Answer: inactive

Question: For `OC(O)C(Cl)(Cl)Cl`, which Potency is on record?
Answer: inactive

Question: `OCCN(CCO)CCO` was tested. Which Potency did it give?
Answer: inactive

Question: For `CCCCCCCCCCCC#N`, which Potency is on record?
Answer: inactive

Question: Which Potency does the source give for `C#CCN(C)[C@H](C)Cc1ccccc1` here?
Answer: inactive

Question: `c1ccc2c(c1)Oc1ccccc1O2` was tested. Which “activation” value did it give?
Answer: 11.7% (inactive)

Question: `CCCN(CCC)N=O` was tested. Which Potency did it give?
Answer: inactive

Question: `CC(C)(C)C(O)(CCc1ccc(Cl)cc1)Cn1cncn1` (stereo not given) was tested. Which Potency did it give?
Answer: 27.6 µM (active) and 9.69 µM (active)

Question: How did the “activation” value turn out when `Cc1ccc(N)cc1Cl` was run?
Answer: -0.31% (inactive)

Question: For `O=S(=O)(c1ccc(Cl)cc1)c1cc(Cl)c(Cl)cc1Cl`, which Potency is on record?
Answer: 30.6 µM (active)

Question: How did the Potency turn out when `COCCl` was run?
Answer: 56.6 µM (active) and inactive

Question: How did the Potency turn out when `CN(C)N=O` was run?
Answer: inactive

Question: With `O=[N+]([O-])c1ccccc1` as the molecule, how does the Potency read?
Answer: inactive

Question: `CCCN(CCC)c1c([N+](=O)[O-])cc(C(F)(F)F)cc1[N+](=O)[O-]` was tested. Which Potency did it give?
Answer: 30.6 µM (active)

Question: With `ClCCBr` as the molecule, how does the Potency read?
Answer: inactive

Question: How did the “activation” value turn out when `O=C(NC(=O)c1c(F)cccc1F)Nc1cc(Cl)c(OC(F)(F)C(F)C(F)(F)F)cc1Cl` (stereo not given) was run?
Answer: 7.79% (inactive)

Question: With `c1ccc(-c2ccccc2)cc1` as the molecule, how does the Potency read?
Answer: inactive

Question: Which Potency does the source give for `ClCc1cccnc1` here?
Answer: inactive

Question: For `CCC[N+](=O)[O-]`, which Potency is on record?
Answer: inactive

Question: How did the Potency turn out when `COC(=O)NC(=S)Nc1ccccc1NC(=S)NC(=O)OC` was run?
Answer: 61.1 µM (active) and 48.6 µM (active)

Question: Which Potency does the source give for `CC(C)C#N` here?
Answer: inactive

Question: How did the Potency turn out when `c1ccc2c(c1)oc1ccccc12` was run?
Answer: inactive

Question: How did the Potency turn out when `CCN(CC)c1ccccc1` was run?
Answer: inactive

Question: `CCCCN(CC)C(=O)SCCC` was tested. Which Potency did it give?
Answer: inactive

Question: With `C1CC2OC2CC1C1CO1` (stereo not given) as the molecule, how does the Potency read?
Answer: inactive

Question: Which Potency does the source give for `CC(C)OC(=O)Nc1ccccc1` here?
Answer: 38.6 µM (active)

Question: How did the Potency turn out when `NCC(O)c1ccc(O)cc1` (stereo not given) was run?
Answer: inactive

Question: How did the “activation” value turn out when `O=S(=O)(c1ccc(O)cc1)c1ccc(O)cc1` was run?
Answer: 16.8% (inactive)

Question: `O=C(O)c1ccccn1` was tested. Which Potency did it give?
Answer: inactive

Question: Which Potency does the source give for `Nc1ccccc1C(=O)O` here?
Answer: inactive

Question: `O=c1n(Cl)c(=O)n(Cl)c(=O)n1Cl` was tested. Which Potency did it give?
Answer: inactive

Question: Which Potency does the source give for `CC(C)OC(=O)Nc1cccc(Cl)c1` here?
Answer: 38 µM (active) and 48.6 µM (active)

Question: `O=c1[nH]c2ccccc2c(=O)o1` was tested. Which Potency did it give?
Answer: inactive

Question: For `C=CCO`, which Potency is on record?
Answer: inactive

Question: Which Potency does the source give for `NCCc1ccc(O)cc1` here?
Answer: inactive

Question: For `CN(C)CCO`, which Potency is on record?
Answer: inactive

Question: How did the Potency turn out when `CC(C)NC(=O)N1CC(=O)N(c2cc(Cl)cc(Cl)c2)C1=O` was run?
Answer: 24.3 µM (active) and 54.5 µM (active)

Question: How did the Potency turn out when `CCC[CH2][Sn]([Cl])([Cl])[Cl]` was run?
Answer: inactive

Question: How did the Potency turn out when `O=C1CCCN1` was run?
Answer: 69.3 µM (active) and inactive

Question: Which Potency does the source give for `O=Cc1cccc(Oc2ccccc2)c1` here?
Answer: inactive

— PubChem BioAssay (Tox21)
